Source: the supplement of paper PMC6522484
± gives the standard deviation of the averaged measurements.

Tests used:
DLD1 [1] = test: cell viability (CellTiter-Glo) relative to plate median (fraction of plate median); higher = more viable cells; details: 5 µM; treatment time 24 h; reporter: 7TFP
How it was run: (§1)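 Stable lentiviral TCF/Wnt firefly luciferase reporters (7TFP or TCF4/Wnt) were present in the colorectal cancer cell lines used. These cells received library compounds at a final 5 µM for 24 h, and parallel plates were read for firefly luciferase or CellTiterGlo luminescence. Each well was normalised to the plate median, and the value reported is the mean of two independent replicates.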

HCT116 = test: as above; details: 5 µM; treatment time 24 h; reporter: TCF4/Wnt
How it was run: as §1

SW480 [2] = test: as above; details: 5 µM; treatment time 24 h; reporter: 7TFP
How it was run: as §1

DLD1 [3] = test: TCF/Wnt firefly luciferase reporter signal relative to plate median (fraction of plate median); higher = higher Wnt reporter signal; details: 5 µM; treatment time 24 h; reporter: 7TFP
How it was run: as §1

SW480 [4] = test: as above; details: 5 µM; treatment time 24 h; reporter: 7TFP
How it was run: as §1

Compound	cell viability (DLD1 [1])	cell viability (HCT116)	cell viability (SW480 [2])	TCF/Wnt firefly luciferase reporter signal (DLD1 [3])	TCF/Wnt firefly luciferase reporter signal (SW480 [4])
O=C1c2ccc(O)c(O)c2C(=O)c2c(O)ccc(O)c21	0.966 ± 0.048	0.877 ± 0.023	0.964 ± 0.03	1.09 ± 0.092	1.1 ± 0.085
NC1(C(=O)O)CC1	0.997 ± 0.061	0.9665 ± 0.0021	0.9795 ± 0.0064	0.885 ± 0.045	0.919 ± 0.059
CC1(C)CC[C@]2(C(=O)O)CC[C@]3(C)C(=CC[C@@H]4[C@@]5(C)CC[C@H](O)C(C)(C)[C@@H]5[C@H](O)C[C@]43C)[C@@H]2C1	0.946 ± 0.076	0.955 ± 0.092	0.992 ± 0.026	0.952 ± 0.018	1.04 ± 0.057
O=C(O)CCNC(=O)c1ccccc1	1.04 ± 0.035	1.035 ± 0.0071	1 ± 0.026	0.972 ± 0.0099	1.005 ± 0.0071
CC1=C(/C=C/C(C)=C/C=C/C(C)=C/CO)C(C)(C)CCC1	0.974 ± 0.079	1.15 ± 0.042	1.04 ± 0.042	1.14 ± 0.042	1.04 ± 0.057
COC(=O)Nc1nc2cc([S+]([O-])c3ccccc3)ccc2[nH]1 (stereo not given)	0.921 ± 0.093	0.869 ± 0.054	1.01 ± 0.08	0.983 ± 0.052	0.885 ± 0.12
CC(C)=CCC[C@](C)(O)C1CC=C(C)CC1 (stereo not given in full)	1.04 ± 0.063	0.973 ± 0.081	1.1 ± 0.085	1.03 ± 0.014	0.996 ± 0.076
COc1cc(C)c(C(=O)Oc2cc(C)c(C(=O)O)c(O)c2C)c(OC)c1C	0.961 ± 0.033	1.025 ± 0.0071	0.987 ± 0.047	0.953 ± 0.034	1 ± 0.099
CC(=O)[C@H]1CC[C@H]2[C@@H]3CC=C4C[C@@H](OC(=O)CCC(=O)O)CC[C@]4(C)[C@H]3CC[C@]12C	1.02 ± 0.021	1.01 ± 0.018	0.975 ± 0.033	0.97 ± 0.03	1.1 ± 0.028
N=C(N)N	0.982 ± 0.025	0.95 ± 0.16	1.02 ± 0.014	0.924 ± 0.076	1.025 ± 0.0071
S=P(N1CC1)(N1CC1)N1CC1	0.975 ± 0.036	0.928 ± 0.017	1.01 ± 0.03	0.975 ± 0.03	0.93 ± 0.021
COC(=O)c1cc(O)c(=O)c2c(O)c(O)ccc2c1	0.982 ± 0.096	0.8955 ± 0.0021	0.997 ± 0.033	0.785 ± 0.037	0.951 ± 0.11
CCC(=O)O[C@H]1[C@H](O[C@@H]2[C@@H](C)[C@H](O[C@H]3C[C@@](C)(OC)[C@@H](O)[C@H](C)O3)[C@@H](C)C(=O)O[C@H](CC)[C@@](C)(O)[C@H](O)[C@@H](C)C(=O)[C@H](C)C[C@@]2(C)O)O[C@H](C)C[C@@H]1N(C)C	0.989 ± 0.058	0.93 ± 0.011	1.01 ± 0.016	0.9955 ± 0.0064	1.11 ± 0.014
O=C(CCc1ccc(O)cc1)c1c(O)cc(O)cc1O[C@@H]1OC(CO)[C@@H](O)[C@@H](O)C1O (stereo not given in full)	1.07 ± 0.064	1.01 ± 0.016	1.03 ± 0.021	0.909 ± 0.033	1.06 ± 0.092
CC(=O)N1CCCC(N)C1=O (stereo not given) [N-Acetyl-3-amino-2-piperidinon]	0.974 ± 0.079	0.871 ± 0.021	0.946 ± 0.015	0.821 ± 0.13	0.851 ± 0.044
CNCCc1ccccn1	0.835 ± 0.059	0.979 ± 0.086	0.958 ± 0.027	1.08 ± 0.21	1.1 ± 0.05
Oc1cccc(O)c1	1.02 ± 0.072	0.985 ± 0.013	1.01 ± 0.02	0.873 ± 0.074	1.02 ± 0.055
CCCCCCCCCCCCCCC(C(=O)O)C(O)(CC(=O)OC)C(=O)O (stereo not given)	0.955 ± 0.05	0.878 ± 0.017	0.9505 ± 0.0064	0.979 ± 0.086	0.947 ± 0.028
C[C@H]1C[C@@H]2[C@H]([C@@H](O)C[C@@]3(C)[C@H]2CC[C@]3(O)C(=O)CO)[C@@]2(C)C=CC(=O)C=C12	1.01 ± 0.029	1.02 ± 0.056	1.04 ± 0.014	0.9235 ± 0.005	1.02 ± 0.062
C[C@@H]1OC(=O)C2=C1O[C@@H]1[C@@H](O)[C@]3(O)CCCC[C@H]3[C@](C)(C2=O)[C@@H]1C [Dihydrotetrodecamycin]	1.08 ± 0.057	1.05 ± 0.071	1.065 ± 0.0071	1.08 ± 0.15	1.04 ± 0.069
COc1ccccc1OCC(O)CO (stereo not given)	0.953 ± 0.015	1.08 ± 0.05	1.03 ± 0.052	1.09 ± 0.028	1.01 ± 0.095
O=c1c(-c2ccc(O)cc2)coc2cc(O)cc(O)c12 [Genistein (Biofocus)]	1.05 ± 0.078	1.04 ± 0.09	1.08 ± 0.099	1.21 ± 0.15	1.06 ± 0.021
CC(=O)OCC(=O)[C@@]1(O)[C@H](C)C[C@H]2[C@@H]3CCC4=CC(=O)C=C[C@]4(C)[C@@]3(F)[C@@H](O)C[C@@]21C	1.06 ± 0.085	0.952 ± 0.054	1.02 ± 0.088	0.958 ± 0.037	0.969 ± 0.044
CC(C)C[C@@H]1NC(=O)[C@H](C)NC1=O [cyclo(alanylleucyl)]	0.998 ± 0.046	1.02 ± 0.11	0.998 ± 0.045	0.994 ± 0.0028	0.987 ± 0.1
C[C@H]1CCC/C=C/C(=O)c2c(O)cc(O)cc2CC(=O)O1 [Dehydro-Curvularin]	0.9905 ± 0.005	1.08 ± 0.014	1.02 ± 0.03	1.095 ± 0.0071	1 ± 0.07
COC(=O)C1=C(C)NC(C)=C(C(=O)OCC(C)C)C1c1ccccc1[N+](=O)[O-] (stereo not given)	0.869 ± 0.11	1 ± 0.041	0.905 ± 0.071	0.961 ± 0.24	0.923 ± 0.037
COc1c(-c2coc3cc4c(cc3c2=O)CC(OC(C)=O)C(C)(C)O4)ccc2c1C=CC(C)(C)O2 (stereo not given)	0.961 ± 0.0085	0.887 ± 0.077	1.01 ± 0.045	1.01 ± 0.32	1.1 ± 0.16
O=C1C[C@@H](c2ccc(O)cc2)Oc2cc(O)cc(O)c21	1.045 ± 0.0071	1.055 ± 0.0071	1.03	1.015 ± 0.0071	1.04 ± 0.021
O=c1c(O)c(-c2ccccc2)oc2cccc(O)c12	1.03 ± 0.014	1.02 ± 0.044	1.01 ± 0.045	1.07	0.969 ± 0.021
CC(=O)OC/C=C(\C)CC/C=C(\C)CC/C=C(\C)CC/C=C(\C)CC/C=C(\C)CC/C=C(\C)CC/C=C(\C)CC/C=C(\C)CCC=C(C)C	1.04 ± 0.042	0.96 ± 0.085	1.06 ± 0.028	0.807 ± 0.072	1.02 ± 0.057
